Assay [1] in a line: modulation of C. elegans fzo-1 (AID 1259413).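 Further: fzo-1 mutant C. elegans worms in liquid wells.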 Particulars: C. elegans fzo-1 modulator screen, mean read-out; stronger effect = higher value.
Assay [2] concerns Aerobactin synthetase IucA (Klebsiella pneumoniae). The assay is described as follows: inhibition of K. pneumoniae IucA enzyme – biochemical, Tocris library, absorbance (AID 1345561).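 Further: 100% = enzyme without compound and 0% = no enzyme.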 Particulars: purified IucA enzyme assay, absorbance (OD) read-out; stronger effect = lower value;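 tested at 8 µM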.
Assay [3] in a line: viability loss in pontine glioma line – cell-based, SU-DIPG-XVII, MIPE5.0, CellTiter-Glo, qHTS, dose response (AID 1347060; cut-off not given, nearly all actives have AC50 up to about 26 µM;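 on AC50: cells exposed to compound for 48 hours before viability readout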). To be noted: CellTiter-Glo ATP luminescence.
The nature of assay [4]: viability loss in pontine glioma line – cell-based, SU-DIPG-XIII, MIPE4.0, CellTiter-Glo, qHTS, dose response (AID 1347061; cut-off not given, nearly all actives have AC50 up to about 37 µM;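 further: cells exposed to compound for 48 hours before readout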). To be noted: CellTiter-Glo ATP luminescence. A general note: Cellular ATP, detected with luciferase, serves as a proxy for viable cell number.
Assay [5] can be described thus: viability loss in pontine glioma line – cell-based, SU-DIPG-XIII, MIPE5.0, CellTiter-Glo, qHTS, dose response (AID 1347064; cut-off not given, nearly all actives have AC50 up to about 23 µM;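 on AC50: cells exposed to compound for 48 hours before the viability read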). Particulars: CellTiter-Glo ATP luminescence.
Assay [6] is described as follows: EMT-state selective cytotoxicity in co-culture – imaging, PC-3E GFP, TEM4-18 mCherry, primary screen (AID 1345086;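 active means compounds killing one labelled cell type while sparing the other, by normalised counts and ratio limits, not self-fluorescent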;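 on all read-outs here: cells exposed to compound for 72 h before imaging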;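 on red/green cell ratio (normalised): normalised mesenchymal count divided by normalised epithelial count so high means epithelial killing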). Particulars: PC-3E GFP / TEM4-18 mCherry co-culture, imaging cell counts, at 1 µM; for red/green cell ratio (normalised): actives lie on both sides, counts scaled to control wells, 1 = unselective.
Assay [7] is described as follows: viability loss in pontine glioma line – cell-based, JHH-DIPG-1, MIPE4.0, CellTiter-Glo, qHTS, dose response (AID 1347062; cut-off not given, nearly all actives have AC50 up to about 27 µM;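 on AC50: cells exposed to compound for two days before readout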). Particulars: JHH-DIPG-1 viability, CellTiter-Glo ATP luminescence.
The nature of assay [8]: viability loss in pontine glioma line – cell-based, SU-DIPG-IV, MIPE4.0, CellTiter-Glo, qHTS, dose response (AID 1347063; cut-off not given, nearly all actives have AC50 up to about 30 µM;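 further: compound exposure lasted 48 hours before the viability readout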). To be noted: CellTiter-Glo ATP luminescence.
The mark [9] stands for this setting: measured here: epithelial PC-3E GFP cell survival.
The mark [10] stands for this setting: measured here: mesenchymal TEM4-18 mCherry cell survival.

Several values for one entry are separate records, joined by “and”; a condition that tells them apart may be missing. Identical values can stand only once. Records with an inconclusive call do not appear. Activity calls are given as the source filed them. Unless noted, how the calls were made is not given here.

Results on 29 compounds are retold here after PubChem BioAssay.

What is called remaining activity is the signal under treatment as a percentage of the control signal. As to `CCN1CCC[C@H]1CNC(=O)c1cc(S(N)(=O)=O)ccc1OC`, in assay [1], the mean signal is 274 (inactive). The remaining activity in assay [2] was 123% (inactive).

`O=C(c1ccc(F)cc1)C1CCN(CCn2c(=S)[nH]c3ccccc3c2=O)CC1`: the mean signal in assay [1] is 246 (inactive). In addition, in assay [2], the remaining activity was 106% (inactive).

Regarding `CC(Cc1ccccc1)(NC(=O)CN)c1ccccc1` (stereo not given), in assay [1], the mean signal is 268 (inactive). For the same compound, the remaining activity in assay [2] is 116% (inactive).

As for `Clc1ccc2nsnc2c1NC1=NCCN1`, in assay [1], the mean signal was 249 (inactive). In assay [2], the remaining activity was 113% (inactive). In addition, the compound was called inactive in assay [3], in assay [4] and in assay [5].

In the case of `O=C1CCc2ccc(OCCCCN3CCN(c4cccc(Cl)c4Cl)CC3)cc2N1`, the mean signal in assay [1] is 231 (inactive). For the same compound, the red/green cell ratio (normalised) in assay [6] is 0.72 (inactive). Also, the normalised cell number in assay [6] (setting [9]) is 1.31; in assay [6] (setting [10]), 0.94. In addition, the call in assay [4] and in assay [7] was inactive.

With `C[C@@H]1CN(CCCn2c3ccccc3c3ccccc32)C[C@H](C)N1`, the mean signal in assay [1] was 203 (inactive). Moreover, in assay [2], the remaining activity was 123% (inactive).

What is called AC50 is the concentration at which the activity in the assay is half-maximal. Turning to `COc1cc(C(=O)NS(=O)(=O)c2ccccc2C)ccc1Cc1cn(C)c2ccc(NC(=O)OC3CCCC3)cc12`, the mean signal in assay [1] was 223 (inactive). In addition, in assay [3], the compound was called inactive. In addition, the AC50 in assay [8] was 20.9 µM (active).

With `COc1cc(-c2ccc(=O)[nH]n2)ccc1OC(F)F`, the mean signal in assay [1] was 244 (inactive). Further, the remaining activity in assay [2] is 112% (inactive).

As for `Nc1ccn([C@H]2CC[C@@H](CO)O2)c(=O)n1`, in assay [1], the mean signal was 305 (inactive). Moreover, the red/green cell ratio (normalised) in assay [6] is 0.76 (inactive). For the same compound, the normalised cell number in assay [6] (setting [9]) was determined as 1.16; in assay [6] (setting [10]), 0.88. The compound was called inactive in assay [8].

On to `CCN1CCC[C@H]1CNC(=O)c1c(O)c(Cl)cc(Cl)c1OC`, for which the mean signal in assay [1] was 227 (inactive). For the same compound, the remaining activity in assay [2] was 118% (inactive).

For `Cc1ncc([N+](=O)[O-])n1CCO`, the mean signal in assay [1] was 239 (inactive). Also, the red/green cell ratio (normalised) in assay [6] was 1.23 (inactive). Moreover, the normalised cell number amounted to 0.93 in assay [6] (setting [9]) and 1.13 in assay [6] (setting [10]). The compound was called inactive in assay [4], in assay [7] and in assay [8].

`CN1[C@@H]2CC[C@H]1CC(OC(=O)c1c[nH]c3ccccc13)C2` (stereo not given in full): the mean signal in assay [1] was 271 (inactive). The remaining activity in assay [2] is 107% (inactive). Further, the outcome in assay [7] and in assay [8] was inactive.

With `COc1cccc2c1C(=O)c1c(O)c3c(c(O)c1C2=O)C[C@@](O)(C(=O)CO)C[C@@H]3O[C@H]1C[C@H](N)[C@H](O)[C@H](C)O1`, the mean signal in assay [1] is 234 (inactive). For the same compound, the remaining activity in assay [2] was 110% (inactive). Besides, the AC50 in assay [3] is 0.235 µM (active); in assay [7], 0.332 µM (active); in assay [8] it was 0.418 µM (active); in assay [5] it was 0.934 µM (active).

For `NC(=O)OCC(COC(N)=O)c1ccccc1`, the mean signal in assay [1] was 234 (inactive). The remaining activity in assay [2] is 104% (inactive). Further, the call in assay [3], in assay [4] and in assay [7] was inactive.

On to `CN(C)CC/C=C1/c2ccccc2COc2ccc(CC(=O)O)cc21`, for which, in assay [1], the mean signal was 251 (inactive). Also, the compound was called inactive in assay [3], in assay [4], in assay [7] and in assay [5].

Take `CN(CCOc1ccc(NS(C)(=O)=O)cc1)CCc1ccc(NS(C)(=O)=O)cc1`: the mean signal in assay [1] is 278 (inactive). The call in assay [3], in assay [4], in assay [7] and in assay [8] was inactive.

With `CC(c1cc2ccccc2s1)N(O)C(N)=O` (stereo not given), the mean signal in assay [1] is 255 (inactive). The red/green cell ratio (normalised) in assay [6] is 0.83 (inactive). Besides, the normalised cell number in assay [6] (setting [9]) was determined as 1.22; in assay [6] (setting [10]) it was 1.01. The compound was classed as inactive in assay [4], in assay [7] and in assay [8].

On to `CN(C)CCCSc1ccccc1NC(=O)/C=C/c1ccccc1`, for which the mean signal in assay [1] is 241 (inactive). Besides, in assay [2], the remaining activity was 115% (inactive).

For `Brc1c(NC2=NCCN2)ccc2nccnc12`, the mean signal in assay [1] is 249 (inactive). Also, the remaining activity in assay [2] is 80.2% (inactive) and 100% (inactive).

As for `NC1CCN(c2cccc(Cl)n2)CC1`, the mean signal in assay [1] was 216 (inactive). Further, in assay [2], the remaining activity is 113% (inactive).

On to `O=C1N(c2ccccc2)c2ccccc2C1(Cc1ccncc1)Cc1ccncc1`, for which the mean signal in assay [1] was 247 (inactive). The remaining activity in assay [2] is 110% (inactive). Further, the call in assay [3], in assay [4], in assay [7], in assay [8] and in assay [5] was inactive.

Take `NS(=O)(=O)c1cc(C(=O)O)c(NCc2ccco2)cc1Cl`: the mean signal in assay [1] was 263 (inactive). For the same compound, in assay [6], the red/green cell ratio (normalised) is 1.08 (inactive). The normalised cell number in assay [6] (setting [9]) was 1.05; in assay [6] (setting [10]) it was 1.14. Further, the compound was called inactive in assay [4].

As for `CCOC(=O)[C@H](CCc1ccccc1)N[C@@H](C)C(=O)N1[C@H](C(=O)O)C[C@@H]2CCC[C@@H]21`, the mean signal in assay [1] was 226 (inactive). The red/green cell ratio (normalised) in assay [6] is 0.83 (inactive). For the same compound, the normalised cell number came out at 1.1 in assay [6] (setting [9]) and 0.91 in assay [6] (setting [10]). Also, the figures for the AC50 in assay [4], in assay [7] and in assay [8] were 8.33 µM (active), 16.6 µM (active) and 5.9 µM (active), respectively. The outcome in assay [5] was inactive.

Regarding `Cc1cn([C@H]2C=C[C@@H](CO)O2)c(=O)[nH]c1=O`, the mean signal in assay [1] is 233 (inactive). Moreover, in assay [6], the red/green cell ratio (normalised) is 0.8 (inactive). Besides, the normalised cell number in assay [6] (setting [9]) stood at 1.35; in assay [6] (setting [10]), 1.09. For the same compound, the call in assay [4], in assay [7] and in assay [8] was inactive.

As to `CCN(CC)CC1CCCCN1CC(=O)N1c2ccccc2C(=O)Nc2cccnc21` (stereo not given), the mean signal in assay [1] was 227 (inactive). In assay [2], the remaining activity is 116% (inactive).

With `NS(=O)(=O)Cc1noc2ccccc12`, the mean signal in assay [1] is 260 (inactive). For the same compound, in assay [2], the remaining activity is 96.2% (inactive).

In the case of `Cn1c(NCCN(CCO)CCCc2ccc([N+](=O)[O-])cc2)cc(=O)n(C)c1=O`, in assay [1], the mean signal is 242 (inactive). For the same compound, the compound was classed as inactive in assay [3] and in assay [5]. Besides, the concentration at half-maximal activity (AC50) in assay [8] is 20.9 µM (active).

Take `Cc1nc2n(c(=O)c1CCN1CCC(c3noc4cc(F)ccc34)CC1)CCCC2`: the mean signal in assay [1] is 241 (inactive). Moreover, the red/green cell ratio (normalised) in assay [6] was 0.98 (inactive). Also, the normalised cell number in assay [6] (setting [9]) was 1.02; in assay [6] (setting [10]) it was 1. Moreover, the result in assay [4] and in assay [8] was inactive.

For the compound `Nc1nc(F)nc2c1ncn2[C@@H]1O[C@H](CO)[C@@H](O)[C@@H]1O`, the mean signal in assay [1] is 243 (inactive). Besides, the remaining activity in assay [2] was 101% (inactive). In addition, the concentration at half-maximal activity (AC50) in assay [3] was 10.5 µM (active).
